# The whole screen tested about 310,000 compounds, of which about 18,000 (5.8%) were called active. Inconclusive results (about 22%) are left out. This is one part of a sample in which actives are shown more often than they occur. The call rests on the fitted dose curve; in most records, active means well fitted inhibition curve with a large enough effect; inconclusive means small, poorly fitted or top-dose-only effect, or another doubt; inactive means no such curve, though single readings can be large or run the other way.
# Test: Primary qHTS for delayed death inhibitors of the malarial parasite plastid, 48 hour incubation
# Settings: P. falciparum luciferase growth in erythrocytes; series mostly up to 28.7 µM; activity change, negative = inhibition: at the top concentration
# Outline: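 Parasite viability was followed by luminescence of a genomically integrated firefly luciferase. Cultures held 0.1% parasitemia at 2% hematocrit (final), incubated under 5% CO2 at 37 C.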
# On the % scale 0 is the no-effect control and ±100 the full control effect; potency means the concentration at half of the fitted maximal effect.
Compound,"activity change, negative = inhibition",Potency
Cc1ccccc1Nc1c([N+](=O)[O-])ccc2nonc12,-12.3% (inactive),
CC(C)(C)OC(=O)Nc1ccc([C@@H](NC(=O)OC(C)(C)C)C(=O)OC(C)(C)C)cc1,,2.08 µM (active)
COc1ccc(CCNC(=O)CCC(=O)NC2CCCCC2)cc1OC,-8.53% (inactive),
CN(c1cccc(NC(=O)Nc2ccc(Cl)cc2)c1)S(C)(=O)=O,45.8% (inactive),
Cc1cc(C)nc(NS(=O)(=O)c2ccc(N3C(=O)C4CCCCC4C3=O)cc2)n1 (stereo unspecified),26.1% (inactive),
O=C(CC1C(=O)NCCN1CC(c1ccccc1)c1ccccc1)NCC1CCOCC1 (stereo unspecified),31.7% (inactive),
Cc1ccc2nc(-c3ccncc3)cc(C(=O)Nc3ccncc3)c2c1,,13.1 µM (active)
COc1ccc(NC(=S)N2CCC(NC(=O)c3cccc(F)c3)CC2)cc1,6.61% (inactive),
CCCCCCC(=O)Nc1nc(C)c(-c2csc(Nc3cccc(OC)c3)n2)s1,,5.22 µM (active)
CCCNC(=O)c1ccc(N2CCC3(CC2)CC(c2cccc(Br)c2)=NO3)c(NC(=O)c2ccco2)c1,,0.738 µM (active)
O=C(CCl)Nc1cccc(CP(=O)(c2ccccc2)c2ccccc2)c1,,10.4 µM (active)
Cc1ccc(NC(=O)Cn2c(C)csc2=O)cc1,12.8% (inactive),
COc1ccc(C(=O)CCC(=O)Nc2cccnc2)c(OC)c1,-5.35% (inactive),
Cc1ccc(OCC(=O)NC(C)c2ccccc2)cc1C (stereo unspecified),-4.35% (inactive),
Cc1nn(-c2ccccc2)c(C)c1/C=N/NC(=O)CSc1nc2ccccc2c(=O)n1-c1ccccc1,4.39% (inactive),
O=C(COC(=O)CNS(=O)(=O)c1ccc(F)c(F)c1F)NC1CCCC1,28.8% (inactive),
O=C(Nc1ccccc1F)c1ccccc1-c1ccccc1,-4.48% (inactive),
Cc1ccc(-c2csc(NC(=O)C3=COCCO3)n2)cc1C,,10.4 µM (active)
Cc1cc(C)cc(C(=O)NC(CC(N)=O)c2ccc(N3CCC(N4CCCCC4)CC3)c([N+](=O)[O-])c2)c1 (stereo unspecified),-1.82% (inactive),
CCOC(=O)Nc1ccc(NC(=O)OCC)cc1,56% (inactive),
O=C(NCc1ccccc1CN1CCCC1)c1cccc(S(=O)(=O)Nc2ccc(F)cc2)c1,,13.1 µM (active)
CSCC[C@H](NC(=O)N1CCn2c1nc1ccccc12)C(=O)NC1CCCCC1,-18.4% (inactive),

Compound,"activity change, negative = inhibition",Potency
O=C(CN(Cc1ccc(Br)cc1)S(=O)(=O)c1ccccc1)NCc1ccncc1,-5.45% (inactive),
O=S(=O)(c1ccccc1)c1nc(Cc2ccccc2)oc1N1CCOCC1,2.87% (inactive),
CCC(Oc1ccccc1C)C(=O)Nc1ccc(S(=O)(=O)Nc2cc(C)on2)cc1 (stereo unspecified),2.5% (inactive),
CC(=O)NCCC(=O)Nc1cc(S(=O)(=O)N2CCOCC2)ccc1N1CCOCC1,-16.3% (inactive),
Cn1cc(C(=O)NCc2ccccc2F)cn1,9.58% (inactive),
CCNS(=O)(=O)c1ccc(CCC(=O)N2CCN(c3ccc(OC)cc3)CC2)cc1,1.74% (inactive),
CCc1ccc(Oc2coc3cc(O)ccc3c2=O)cc1,62.3% (inactive),
CC(=O)Nc1ccc(S(=O)(=O)N2CCN(CCCOc3cc(C)ccc3C)CC2)cc1,,7.38 µM (active)
Cc1ccc(-n2c(SCC(=O)N/N=C/C=C/c3ccccc3[N+](=O)[O-])nc3ccccc3c2=O)cc1,,13.1 µM (active)
O=C1CC(c2cccc(Br)c2)C2=C(CCCC2=O)N1 (stereo unspecified),5.31% (inactive),
COc1ccccc1CSc1nc2ccccc2[nH]1,9.15% (inactive),
CN1C(=O)/C(=C/c2ccc(C(=O)NC3CCCC3)cc2)Oc2ccccc21,-20.2% (inactive),
CC(=O)Nc1c2c(nn1-c1cccc(C)c1)CSC2,0% (inactive),
COc1ccccc1NC(=O)C1CCN(C(=O)c2ccc(C(C)(C)C)cc2)CC1,-1.27% (inactive),
Cc1ccc(Oc2nc3ccccc3n3c(C)nnc23)cc1,15.2% (inactive),
Cc1ccc(S(=O)(=O)N2CCCCC2)cc1NC(=O)c1cccnc1,-15.5% (inactive),
Cc1cccc(C)c1NC(=O)CSc1nc2c([nH]1)c(=O)n(C)c(=O)n2C,-6.97% (inactive),
O=C1N=C(N2CCc3ccccc3C2)S/C1=C\c1ccc(O)cc1,,7.38 µM (active)
CCn1cc(C(=O)N[C@@H](C)C(=O)NCCO)c(=O)c2cc3c(cc21)OCO3,20.8% (inactive),
Cc1cccn2c(=O)c3cc(C(=O)NCCN4CCOCC4)c(=N)n(Cc4cccnc4)c3nc12,-6.49% (inactive),
O=C(COc1ccccc1Cl)Nc1ccccc1C(=O)NC1CC1,-4.82% (inactive),
O=C(NC1(C(F)(F)F)NC(=O)N(C2CCCCC2)C1=O)c1ccco1 (stereo unspecified),8.82% (inactive),

Compound,"activity change, negative = inhibition",Potency
COc1cccc(NC(=O)c2ccccc2N(Cc2ccccc2)S(C)(=O)=O)c1,-14.6% (inactive),
Cc1ccc(C)c(C(=O)N2CCC(n3nccc3NC(=O)C3CC3)CC2)c1,4.41% (inactive),
O=C(CN1C(=O)c2ccccc2S1(=O)=O)NC1CCCCC1,31% (inactive),
COc1ccccc1CN1CC(C(=O)NCCc2cn[nH]c2)CCC1=O (stereo unspecified),6.82% (inactive),
COc1ccc(Cl)cc1C(=O)NNC(=S)NC1CCCC1,-17.5% (inactive),
COc1ccc(CN2CCNC(=O)C2CC(=O)NCc2cn[nH]c2-c2ccccc2)c(F)c1 (stereo unspecified),-21.3% (inactive),
Cc1nn(-c2ccccc2)c2sc(C(=O)N(Cc3ccco3)C(C)C(=O)NC(C)(C)C)cc12 (stereo unspecified),,11.7 µM (active)
c1ccc2cc3c(NCCN4CCOCC4)ccnc3cc2c1,,0.147 µM (active)
CCCn1nc(NS(=O)(=O)c2ccccc2)c2cc3cc(C)ccc3nc21,8.29% (inactive),
c1cnc(N2CCN(c3ccc4ccccc4n3)CC2)nc1,161% (inactive),
CCn1cc(C(=O)NCCO)c(=O)c2cc(F)c(N3CCN(C)CC3)cc21,2.44% (inactive),
CCn1c(SCc2ccccc2)nc2cc(OC)c(OC)cc2c1=O,,10.4 µM (active)
O=C(CSc1nc(C2CC2)nc2ccccc12)Nc1cccc(O)c1,18.3% (inactive),
O=C(O)CC(c1ccccc1F)N1Cc2ccccc2C1=O (stereo unspecified),16.6% (inactive),
O=C(NCCCN1CCCC1=O)c1ccc(S(=O)(=O)Nc2ccccc2)cc1,-8.62% (inactive),
Cc1[nH]c2ccc(C(=O)N3CCN(C)CC3)cc2c1C,37.8% (inactive),
CCOc1ncccc1C(=O)OCC(=O)N1c2ccccc2CC1C (stereo unspecified),7.69% (inactive),
CCC(=O)OCCNc1nc(-c2ccccc2)nc2ccccc12,20.8% (inactive),
CC(=O)Nc1nc(C)c(-c2csc(Nc3ccc(S(N)(=O)=O)cc3)n2)s1,5.4% (inactive),
Cc1cccc2c1cnn2C(=O)CCC(=O)NC1CCCCC1,23.3% (inactive),
COCCn1c(C)cc(C(=O)COC(=O)CNC(=O)c2ccco2)c1C,21.6% (inactive),
O=S(=O)(c1cccc(Cn2nnc(-c3ccc(F)cc3)n2)c1)N1CCOCC1,0.852% (inactive),

# From PubChem BioAssay AID504832 (National Center for Advancing Translational Sciences (NCATS), 2011)
